Measured values: PubChem BioAssay AID1159580 (chemical genetic matrix, 2015)
About 2,000 (36%) of roughly 5,500 compounds were called active. About 18% were inconclusive and are not listed. Cut-off read from the data, not from the text of the source: active = normalized growth mostly below about 0.91 (no sharp cut-off); inconclusive = no clear call, values can overlap the other calls; inactive = mostly above about 0.92. This is one part of the list.

Assay: chemical genetic growth profiling, strain panel (AID 1159580);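 note: tested at 20 µM; growth read once vehicle control cultures reached saturation at 30 °C; 1 = growth at the plate median or of vehicle wells; lower values mean less growth of the strain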
Details: growth OD

Measured: normalized growth

ClC1=C(Cl)C2(Cl)C3C(Cl)C=CC3C1(Cl)C2(Cl)Cl (configuration not stated)
inactive: S. cerevisiae deletion strains, locus YJR075W, strain HOC1, stronger effect = lower value 1 | S. cerevisiae deletion strains, locus YKL009W, strain mrt4, stronger effect = lower value 0.957 | S. cerevisiae deletion strains, locus YKL068W, stronger effect = lower value 1 | S. cerevisiae deletion strains, locus YKL085W, strain MDH1 (second series), stronger effect = lower value 0.996 | S. cerevisiae deletion strains, locus YKL085W, strain MDH1, stronger effect = lower value 0.996 | S. cerevisiae deletion strains, locus YKL160W, strain elf1, stronger effect = lower value 0.993 | S. cerevisiae deletion strains, locus YKL190W, strain CNB1, stronger effect = lower value 0.989 | S. cerevisiae deletion strains, locus YKR001C, strain vps1, stronger effect = lower value 0.965 | S. cerevisiae deletion strains, locus YKR026C, strain gcn3, stronger effect = lower value 1.01 | S. cerevisiae deletion strains, locus YKR091W, strain srl3, stronger effect = lower value 1.01 | S. cerevisiae deletion strains, locus YLL001W, strain dnm1, stronger effect = lower value 1 | S. cerevisiae deletion strains, locus YLL026W, stronger effect = lower value 1.01 | S. cerevisiae deletion strains, locus YLL041C, strain sdh2, stronger effect = lower value 1.01 | S. cerevisiae deletion strains, locus YLR027C, strain aat2, stronger effect = lower value 0.97 | S. cerevisiae deletion strains, locus YLR039C, strain RIC1, stronger effect = lower value 1 | S. cerevisiae deletion strains, locus YLR058C, strain SHM2, stronger effect = lower value 0.986 | S. cerevisiae deletion strains, locus YLR102C, strain apc9, stronger effect = lower value 0.981 | S. cerevisiae deletion strains, locus YLR113W, strain HOG1, stronger effect = lower value 0.938 | S. cerevisiae deletion strains, locus YLR221C, strain rsa3, stronger effect = lower value 0.971 | S. cerevisiae deletion strains, locus YLR258W, strain gsy2, stronger effect = lower value 0.988 | S. cerevisiae deletion strains, locus YLR262C, strain YPT6 (second series), stronger effect = lower value 0.933 | S. cerevisiae deletion strains, locus YLR262C, strain YPT6, stronger effect = lower value 1.01 | S. cerevisiae deletion strains, locus YLR268W, strain sec22, stronger effect = lower value 0.985 | S. cerevisiae deletion strains, locus YLR320W, strain mms22, stronger effect = lower value 0.965 | S. cerevisiae deletion strains, locus YLR330W, strain CHS5, stronger effect = lower value 0.998 | S. cerevisiae deletion strains, locus YLR342W, strain FKS1 (second series), stronger effect = lower value 0.948 | S. cerevisiae deletion strains, locus YLR342W, strain FKS1, stronger effect = lower value 1.01 | S. cerevisiae deletion strains, locus YLR357W, strain rsc2, stronger effect = lower value 1 | S. cerevisiae deletion strains, locus YLR370C, strain arc18, stronger effect = lower value 0.999 | S. cerevisiae deletion strains, locus YLR371W, strain rom2, stronger effect = lower value 0.973 | S. cerevisiae deletion strains, locus YLR384C, strain iki3, stronger effect = lower value 1.01 | S. cerevisiae deletion strains, locus YLR418C, strain cdc73, stronger effect = lower value 0.977 | S. cerevisiae deletion strains, locus YML016C, strain PPZ1, stronger effect = lower value 0.992 | S. cerevisiae deletion strains, locus YML032C, strain rad52, stronger effect = lower value 0.968 | S. cerevisiae deletion strains, locus YML120C, strain ndi1, stronger effect = lower value 1 | S. cerevisiae deletion strains, locus YML124C, strain tub3, stronger effect = lower value 0.978 | S. cerevisiae deletion strains, locus YMR058W, strain fet3, stronger effect = lower value 0.998 | S. cerevisiae deletion strains, locus YMR078C, strain ctf18, stronger effect = lower value 0.959 | S. cerevisiae deletion strains, locus YMR125W, strain sto1, stronger effect = lower value 1.01 | S. cerevisiae deletion strains, locus YMR129W, stronger effect = lower value 1.01 | S. cerevisiae deletion strains, locus YMR205C, strain PFK2, stronger effect = lower value 0.947 | S. cerevisiae deletion strains, locus YMR223W, strain ubp8, stronger effect = lower value 0.95 | S. cerevisiae deletion strains, locus YMR231W, strain pep5, stronger effect = lower value 0.987 | S. cerevisiae deletion strains, locus YMR263W, strain SAP30, stronger effect = lower value 0.999 | S. cerevisiae deletion strains, locus YMR307W, strain GAS1, stronger effect = lower value 1.06 | S. cerevisiae deletion strains, locus YNL067W, strain RPL9B, stronger effect = lower value 1 | S. cerevisiae deletion strains, locus YNL071W, strain lat1, stronger effect = lower value 1.02 | S. cerevisiae deletion strains, locus YNL128W, strain TEP1, stronger effect = lower value 0.987 | S. cerevisiae deletion strains, locus YNL153C, strain GIM3, stronger effect = lower value 0.989 | S. cerevisiae deletion strains, locus YNL183C, strain NPR1, stronger effect = lower value 0.962 | S. cerevisiae deletion strains, locus YNL209W, strain ssb2, stronger effect = lower value 0.997 | S. cerevisiae deletion strains, locus YNL233W, strain BNI4, stronger effect = lower value 0.978 | S. cerevisiae deletion strains, locus YNL248C, strain rpa49, stronger effect = lower value 0.996 | S. cerevisiae deletion strains, locus YNL250W, strain rad50, stronger effect = lower value 0.99 | S. cerevisiae deletion strains, locus YNL271C, strain bni1, stronger effect = lower value 0.984 | S. cerevisiae deletion strains, locus YNL298W, strain CLA4, stronger effect = lower value 0.977 | S. cerevisiae deletion strains, locus YNL322C, strain KRE1 (second series), stronger effect = lower value 0.982 | S. cerevisiae deletion strains, locus YNL322C, strain KRE1, stronger effect = lower value 1 | S. cerevisiae deletion strains, locus YNR049C, strain mso1, stronger effect = lower value 1 | S. cerevisiae deletion strains, locus YNR052C, strain pop2, stronger effect = lower value 0.964 | S. cerevisiae deletion strains, locus YOL006C, strain TOP1, stronger effect = lower value 0.97 | S. cerevisiae deletion strains, locus YOL012C, strain htz1 0.908 | S. cerevisiae deletion strains, locus YOL147C, strain pex11, stronger effect = lower value 0.989 | S. cerevisiae deletion strains, locus YOR001W, strain rrp6, stronger effect = lower value 1.01 | S. cerevisiae deletion strains, locus YOR061W, strain CKA2, stronger effect = lower value 0.993 | S. cerevisiae deletion strains, locus YOR069W, strain VPS5, stronger effect = lower value 0.982 | S. cerevisiae deletion strains, locus YOR070C, strain gyp1, stronger effect = lower value 1.01 | S. cerevisiae deletion strains, locus YOR080W, strain dia2, stronger effect = lower value 0.995 | S. cerevisiae deletion strains, locus YOR083W, strain WHI5, stronger effect = lower value 0.974 | S. cerevisiae deletion strains, locus YOR106W, strain vam3, stronger effect = lower value 0.942 | S. cerevisiae deletion strains, locus YOR136W, strain idh2, stronger effect = lower value 0.963 | S. cerevisiae deletion strains, locus YOR144C, strain elg1, stronger effect = lower value 0.977 | S. cerevisiae deletion strains, locus YOR184W, strain ser1, stronger effect = lower value 0.886 | S. cerevisiae deletion strains, locus YOR231W, strain MKK1, stronger effect = lower value 1.02 | S. cerevisiae deletion strains, locus YOR265W, strain rbl2, stronger effect = lower value 1.01 | S. cerevisiae deletion strains, locus YOR270C, strain vph1, stronger effect = lower value 0.82 | S. cerevisiae deletion strains, locus YOR290C, strain snf2, stronger effect = lower value 0.939 | S. cerevisiae deletion strains, locus YOR316C, strain cot1, stronger effect = lower value 0.985 | S. cerevisiae deletion strains, locus YPL051W, strain arl3, stronger effect = lower value 0.996 | S. cerevisiae deletion strains, locus YPL055C, strain LGE1, stronger effect = lower value 1 | S. cerevisiae deletion strains, locus YPL078C, strain atp4, stronger effect = lower value 1 | S. cerevisiae deletion strains, locus YPL106C, strain sse1, stronger effect = lower value 0.963 | S. cerevisiae deletion strains, locus YPL240C, strain hsp82, stronger effect = lower value 0.999 | S. cerevisiae deletion strains, locus YPL241C, strain CIN2, stronger effect = lower value 0.993 | S. cerevisiae deletion strains, locus YPL256C, strain CLN2, stronger effect = lower value 1.02 | S. cerevisiae deletion strains, locus YPR119W, strain clb2, stronger effect = lower value 0.987 | S. cerevisiae deletion strains, locus YPR141C, strain kar3, stronger effect = lower value 0.982 | S. cerevisiae deletion strains, locus YPR163C, strain tif3, stronger effect = lower value 0.981 | S. cerevisiae deletion strains, locus YPR167C, strain met16, stronger effect = lower value 0.976 | S. cerevisiae deletion strains, strain wtn01, stronger effect = lower value 0.97 | S. cerevisiae strains, strain wild type, stronger effect = lower value 1
active: S. cerevisiae deletion strains, locus YNL307C, strain MCK1, stronger effect = lower value 0.885
